“And” between values parts separate entries of the source, which are not always exact repeats. Equal entries are not always repeated. Records with an inconclusive call do not appear. Where a call stands in place of a potency, no number is given. Some structures have more than one record in an assay (separate samples or runs), and their calls can disagree. The source made the active and inactive calls. Calls follow the shape of the dose curve; as a rule, active = well fitted curve in the direction sought with a large enough effect; inconclusive = small, poorly fitted or top-dose-only effect, or another doubt; inactive = no such curve, though single readings can be large; an effect the other way counts as inactive or inconclusive.
Legend:
[1] = Viability qHTS for spleen associated tyrosine kinase inhibitor (SYKi) naive MV4-11 cells (AID 1963823); also: nearly all actives have a fitted effect of over 40% in size
In short: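 CellTiter-Glo luminescence, 10 min room-temperature incubation, gave viability. Cells: naive MV4-11 (500/well), treated 72 hr at 37 C, 5% CO2.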

[2] = Viability qHTS for spleen associated tyrosine kinase inhibitor (SYKi) drug resistant MV4-11 cells (AID 1963824); also: nearly all actives have a fitted effect of over 35% in size
In short: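 CellTiter-Glo luminescence, read 10 min after reagent addition, reports viability after a 72 hr compound exposure. Cells are an MV4-11 line made resistant to SYK inhibition, seeded at 500 per well onto compound-containing plates.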

[3] = Cellular viability qHTS for adrenocortical cancer (ACC) cell line SW-13 (AID 1963989); conditions: SW-13 ACC cells viability, CellTiter-Glo, 48 h; activity (max response): stronger effect = lower value; also: nearly all actives have a fitted effect of over 65% in size;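 as to activity (max response): cells grown in serum-free medium with ITS supplement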
In short: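 48 h treatment, SW-13 in ITS/DMEM serum-free; doses up to 46 uM; readout CellTiter-Glo luminescence; curve fit four-parameter logistic.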

[4] = Cellular viability qHTS for adrenocortical cancer (ACC) cell line NCI-H295R (AID 1963990); also: nearly all actives have a fitted effect of over 60% in size
In short: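 Compound titrations (up to 46 uM final) are applied to NCI-H295R cultures for 48 h at 37C. Viable cell number is estimated by CellTiter-Glo signal, normalised to DMSO and doxorubicin controls.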
Potency is read from the fitted curve at half-maximal effect.

Row | Structure (SMILES) | Potency [1] | Potency [2] | activity (max response) [3] | Potency [4] | Potency [3]
1 | C[C@]12CCC3[C@@H](CC[C@H]4NC(=O)C=C[C@]34C)[C@@H]1CC[C@@H]2C(=O)Nc1cc(C(F)(F)F)ccc1C(F)(F)F (some centres not stated) | 10500 nM (active) | 9340 nM (active) | -0.361% (inactive) | inactive | 
2 | O=C(O)CNC(=O)c1nc(Cl)c2ccccc2c1O | inactive | inactive | 8.31% (inactive) | inactive | 
3 | CSc1ccc(C(=O)/C=C/c2cc(C)c(OC(C)(C)C(=O)O)c(C)c2)cc1 | 3030 nM (active) | 4280 nM (active) |  | 39800 nM (active) | 35500 nM (active)
4 | CC(C)c1c2cc(-c3ccnc(NC4CCC(NC5CCOCC5)CC4)n3)ccc2nn1C (configuration not stated) | 130 nM (active) and 105 nM (active) | 116 nM (active) and 83.3 nM (active) |  | 447 nM (active) | 282 nM (active)
5 | C(=C\c1ccccc1)/CN1CCN(C(c2ccccc2)c2ccccc2)CC1 | inactive | inactive | -1.91% (inactive) | inactive | 
6 | Cc1[nH]cnc1CN1CCN(C(=O)N[C@@H](CC(C)C)C(=O)O)[C@@H](Cc2ccccc2)C1=O | inactive | inactive | 6.54% (inactive) | inactive | 
7 | Cc1c[nH]c2ncnc(N3CCC(CN)(C(=O)Nc4cccc(OC(=O)N(C)C)c4)CC3)c12 | 517 nM (active) and 662 nM (active) | 1.3 µM (active) and 1.66 µM (active) | -9.88% (inactive) | inactive and 22.4 µM (active) | 
8 | CNC(=O)CN(CCN(CCN(CC(=O)[O-])CC(=O)NC)CC(=O)[O-])CC(=O)[O-].O.[Gd+3] | inactive | inactive | -4.04% (inactive) | inactive | 
9 | CN1CCCN=C1/C=C/c1cccs1 | inactive | inactive | 0.0735% (inactive) and 9.48% (inactive) | inactive | 
10 | CC[C@]12CCCN3CCc4c(n(c5ccccc45)[C@@](O)(C(=O)OC)C1)[C@@H]32 | inactive | inactive | 1.04% (inactive) | inactive | 
11 | CC(/C=C/[C@@H]1C[C@]1(C)c1ccc2c(c1)C(C)(C)CCC2(C)C)=C\C(=O)O | 66.1 nM (active) | 468 nM (active) | -5.24% (inactive) | inactive | 
12 | CC1(C(=O)O)CCC2(C)CCC3(C)C(=CC(=O)C4C5(C)CCC(OC6OC(C(=O)O)C(O)C(O)C6OC6OC(C(=O)O)C(O)C(O)C6O)C(C)(C)C5CCC43C)C2C1 (configuration not stated) | inactive | inactive | 1.77% (inactive) | inactive | 
13 | Cc1cccc(C)c1NC(=O)CN(CC(=O)O)CC(=O)O | inactive | inactive | 9.48% (inactive) | inactive | 
14 | C=CCCCCCCCCC(=O)O | inactive | inactive | 9.7% (inactive) | inactive | 
15 | CCC(=C/[C@H](C)C/C=C/C(C)=C/[C@@H](C)C(=O)[C@@H](C)[C@H](O)[C@@H](C)C/C(C)=C/C(=O)O)/C=C/[C@@H]1OC(=O)C=C[C@@H]1C | 1.9 nM (active) | 2.1 nM (active) |  | 10 nM (active) | 25.1 nM (active)
16 | C[C@H]1CNC(=O)c2cnn3ccc(nc23)N[C@H](C)c2cc(F)ccc2O1 | 525 nM (active) | 934 nM (active) |  | 8910 nM (active) | 8910 nM (active)
17 | CSc1ccc(C(=O)c2[nH]c(=O)[nH]c2C)cc1 | inactive | inactive | 15.3% (inactive) | inactive | 
18 | COc1ccc([C@@H]2Sc3ccccc3N(CCN(C)C)C(=O)[C@@H]2OC(C)=O)cc1 | inactive | 7.5 µM (active) and inactive | -9.3% (inactive) and 4.69% (inactive) | inactive | 
19 | NS(=O)(=O)c1cc2c(cc1Cl)NC(C1CC3C=CC1C3)NS2(=O)=O (configuration not stated) | inactive | inactive | -7.72% (inactive) | inactive | 
20 | C[C@@H]1N=C(N)NC(N(C)C)=N1 | inactive | inactive | -4.04% (inactive) | inactive | 
21 | Cc1nc(-c2cccnc2)sc1C(=O)Nc1ccccc1-c1cn2c(CN3CCOCC3)csc2n1 | inactive | inactive | -5.59% (inactive) | inactive | 
22 | Nc1ccc(S(=O)(=O)Nc2ccccn2)cc1 | inactive | inactive | 6.67% (inactive) | inactive | 
23 | COc1ccc2c(c1)[C@]1(C[C@H]1c1ccc3c(/C=C/c4ccc(CN5C[C@@H](C)O[C@@H](C)C5)cc4)n[nH]c3c1)C(=O)N2 | 105 nM (active) | 332 nM (active) |  | 6310 nM (active) | 14100 nM (active)

Reference: PubChem BioAssay (NCATS)
